Results filed as inconclusive are left out. A call without a number means that no potency is given here. Active and inactive are the calls of the source. Calls follow the shape of the dose curve; as a rule, active = well fitted inhibition curve with a large enough effect; inconclusive = small, poorly fitted or top-dose-only effect; inactive = flat fitted curve, though single readings scatter.
target: Aldehyde dehydrogenase, mitochondrial (Homo sapiens) (UniProt P05091); experiment: qHTS for Inhibitors of the Aldehyde Dehydrogenase Family (ALDH2) Primary screen (AID 2061308); conditions: ALDH2 enzyme inhibition qHTS, 1536-well; series mostly up to 56 µM; also: nearly all actives have a fitted effect of over 55% in size

Row | Compound | Potency | activity change, negative = inhibition
1 | O=S(=O)(c1ccccc1)N(CC(F)(F)F)c1ccc(C(O)(C(F)(F)F)C(F)(F)F)cc1 | inactive | –
2 | O=C1CCC(=O)N(O)CCCCCNC(=O)CCC(=O)N(O)CCOCCNC(=O)CCC(=O)N(O)CCCCCN1 | inactive | –
3 | O=C(O)c1ccc(OC2OC(CO)C(O)C(O)C2O)cc1 (stereo not drawn) | inactive | –
4 | COc1ccc(C2Oc3c(OC)cc(CCCO)cc3C2COC2OC(CO)C(O)C(O)C2O)cc1OC (stereo not drawn) | inactive | –
5 | O=S(=O)(c1ccc(S(=O)(=O)n2cnc3ccccc32)cc1)N1CCCCCC1 | inactive | –
6 | COC(=O)CC1(O)C(=O)Nc2ccccc21 (stereo not drawn) | inactive | –
7 | C/C=C/C=C/[C@@H]1O[C@](O)([C@H](CC)C(=O)NC/C=C/C=C(\C)[C@@H](OC)[C@@H](C)[C@@H]2O[C@H](/C=C/C=C/C=C(\C)C(=O)c3c(O)ccn(C)c3=O)[C@H](O)[C@@H]2O)[C@H](O)[C@H](O)C1(C)C | inactive | –
8 | CC(C)c1cc(C(=O)N2CC[C@@H](NC(=O)C3CC3)C2)n[nH]1 | inactive | –
9 | CC1=C(C)C(=O)OC(C(C)(O)C2CCC3C4CC=C5CC(OC6OC(COC7OC(CO)C(O)C(O)C7O)C(O)C(O)C6O)CC(O)C5(C)C4CCC32C)C1 (stereo not drawn) | inactive | –
10 | CC(=O)OC1C(O)CC(O[C@@H]2O[C@H](CO)[C@@H](O)[C@H](O)[C@H]2O)C2CCC3C(=O)OC(c4ccoc4)CC3(C)C21 (stereo partly drawn) | inactive | –
11 | O=C(Nc1nc2cc(C(F)(F)F)cc(NC3CC3)n2n1)c1cccnc1 | inactive | –
12 | CC1(C)CCC2(C(=O)OC3OC(COC4OC(CO)C(O)C(O)C4O)C(O)C(O)C3O)CCC3(C)C(=CCC4C5(C)CCC(OC6OCC(O)C(O)C6O)C(C)(C)C5CCC43C)C2C1O (stereo not drawn) | inactive | –
13 | CC(C)/C=C1\NC(=O)C(C(C)C)n2c1nc1ccccc1c2=O (stereo not drawn) | inactive | –
14 | Cc1c(O)cc2c(c1O)COC1(O)CCCOC21 (stereo not drawn) | inactive | –
15 | COCC1OC(n2cnc3c(=O)[nH]cnc32)C(O)C1O (stereo not drawn) | inactive | –
16 | CC(C)(C)OC(=O)c1ncn2c1C(C)(C)Nc1ccccc1-2 | inactive | –
17 | CC(=O)N[C@H]1[C@H](O[C@H]2CC[C@@]3(C)C(CC[C@]4(C)C3CC=C3C5CC(C)(C)CC[C@]5(C(=O)O)[C@H](O)C[C@]34C)C2(C)C)O[C@H](CO[C@@H]2OC[C@H](O)[C@H](O)[C@H]2O[C@@H]2OC[C@@H](O)[C@H](O)[C@H]2O)[C@@H](O)[C@@H]1O (stereo partly drawn) | inactive | –

Row | Compound | Potency | activity change, negative = inhibition
18 | Cn1nnc(-c2ccc(-c3ccc(N4C[C@H](CO)OC4=O)cc3F)cn2)n1 | inactive | –
19 | CC1=C2CC3OC3(C)CCC3OC3(C)CC2OC1=O (stereo not drawn) | inactive | –
20 | OCC1OC(Oc2cc(O)cc(/C=C/c3ccc(O)cc3)c2)C(O)C(O)C1O (stereo not drawn) | inactive | –
21 | CC1C(O)C(O)C2C(C(=O)OCCc3ccc(O)cc3)=COC(O[C@@H]3O[C@H](CO)[C@@H](O)[C@H](O)[C@H]3O)C12 (stereo partly drawn) | inactive | –
22 | C[C@H]1C(=O)N2c3ccccc3[C@@]3(O)C[C@@H]4C(=O)N[C@](C)(c5nc6ccccc6c(=O)n54)N1[C@@H]23 | inactive | –
23 | C=C1C(OC2OCC(O)C(O)C2O)CC2C(C)(C)C(O)CCC2(C)C1CC/C(C)=C\CO (stereo not drawn) | inactive | –
24 | COc1cccc(Cn2ncc3c4sc(S(C)=O)cc4n(C)c3c2=O)c1 (stereo not drawn) | inactive | –
25 | C=CC(=O)Nc1cc(Nc2nccc(-c3c[nH]c4ccccc34)n2)c(OC)cc1N(C)CCN(C)C | inactive | –
26 | CC1=CC2(O)/C=C/C(C)(O)CC(O)/C=C/C(=O)OC23C(=O)NC(CC(C)C)C3C1C (stereo not drawn) | inactive | –
27 | COc1ccc(S(=O)(=O)Nc2cc(Cl)cc(Cl)c2OC)cc1N1CCNCC1 | inactive | –
28 | COc1cc2c(c(OC)c1CC=C(C)C)C[C@H](c1ccc(O)c(CC=C(C)C)c1O)CO2 | inactive | –
29 | CC(CO)C1CCC2(C)CC3C(CO)CC(O)C3C(C)(O)C/C=C/12 (stereo not drawn) | inactive | –
30 | CC(C(O)/C=C/C(C)(C)O)C1CCC2(C)C3C(=O)C=C4C(CCC(O)C4(C)C)C3(C)CCC12C (stereo not drawn) | inactive | –
31 | CC(=O)O[C@H]1CC[C@@]2(CI)C(=CC[C@@H]3[C@@H]2CC[C@]2(C)[C@@H]([C@H](C)CCCC(C)C)CC[C@@H]32)C1 | – | -4.11% [at 11.2 µM] (inactive)
32 | CC(C)(C)c1cc(CN2CCN(CC(O)c3ccc(Cl)cc3)CC2)cc(C(C)(C)C)c1O (stereo not drawn) | inactive | –
33 | CC1(C)CC[C@]2(C(=O)O[C@@H]3O[C@H](CO)[C@@H](O)[C@H](O)[C@H]3O)CC[C@]3(C)C(=CCC4[C@@]5(C)C[C@@H](O)[C@H](O)C(CO)(CO)C5CC[C@]43C)C2[C@@H]1O (stereo partly drawn) | inactive | –

Reference: PubChem BioAssay (NCATS)
